From PubChem
A selection: hits, their analogues and other compounds. The true share with any hit is near 8%.
KB-V1 MDR tox – kills drug-selected multidrug resistant KB-V1 cells; KB-V1 MDR cells viability, CellTiter-Glo, 72 h; Potency, µM (doses to about 46.1 µM), hits mostly cytotoxic; 400,000 tested, 3.4% active; AID 1347076; note: % is set by controls: 0 for no effect and ±100 for the full control effect; nearly all actives have a fitted effect of over 60% in size
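Cells of the MDR subline KB-V1 are plated, dosed with compound at multiple concentrations, and incubated 72 h at 37 degrees C; CellTiter-Glo is then added and luminescence read after 10 min.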
HT1080 IDH1KD tx – toxicity to HT-1080 IDH1 knockdown cells (counter line); HT-1080 IDH1 knockdown viability, ATP luminescence, 48 h; 360,000 tested, 2% active; AID 686971; Potency, µM (highest dose often 46.1 µM), without a hit: at the highest dose activity, negative = toxicity, usual class: cytotoxic;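 note: 0% = DMSO wells and -100% = cell-free medium wells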
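Assay cells: HT-1080 with IDH1 knockdown, 750 per well, RPMI/5% FBS. Exposure: 48 h at 37 °C following 2 h pre-incubation. Read: CellTiter-Glo luminescence; fitted concentration-response, curve class assigned.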
KB-3-1 cytotox – kills parental KB-3-1 adenocarcinoma cells | KB-3-1 viability, CellTiter-Glo ATP luminescence, 72 h | Potency, µM (titrated, usually from 46.1 µM), most hits filed as cytotoxic | 400,000 tested, 1.4% active; note: % is set by controls: 0 for no effect and ±100 for the full control effect; nearly all actives have a fitted effect of over 60% in size
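72 h, 37 °C compound treatment of KB-3-1 parental cells; CellTiter-Glo added, 10 min, luminescence read. Data corrected against DMSO-only plates and normalized before curve fitting.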
MCF10A rerep – inducers of DNA re-replication in MCF 10A breast cells; MCF 10A DNA re-replication, Hoechst nuclear intensity, 48 h; Potency, µM (doses to about 46.1 µM), for inactives: top-dose activity, positive = re-replication, most hits filed as activators; 350,000 tested, 2.9% active; AID 624296; note: % of control where 0% means no effect; nearly all actives have a fitted effect of over 50% in size
HT1080-NT tox – kills 2HG-producing HT-1080-NT fibrosarcoma cells; 360,000 tested, 1.6% active; HT-1080-NT fibrosarcoma viability, CellTiter-Glo ATP luminescence, 48 h; Potency, µM (titrated, usually from 46.1 µM), without a hit: at the top dose activity, negative = less viability, most hits filed as cytotoxic;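 note: NT is the 2HG producing partner of a matched IDH1 knockdown line; 0% = DMSO-treated cells and -100% = media-only wells without cells; nearly all actives have a fitted effect of over 55% in size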
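HT-1080-NT fibrosarcoma cells (2HG-overproducing), 750 cells/well in RPMI with 5% FBS, dosed after 2 h and incubated 48 h at 37C. CellTiter-Glo luminescence normalized to DMSO and no-cell wells; concentration-response curves fitted and classed.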
SW480 rereplic – inducers of DNA re-replication in SW480 colon cancer cells; SW480 DNA re-replication, Hoechst DNA content imaging, 48 h; Potency, µM (titrated, usually from 46.1 µM), without a hit: at the top dose re-replication activation, hits mostly activators; 340,000 tested, 1.8% active; note: % of control where 0% means no effect; nearly all actives have a fitted effect of over 55% in size
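First, 250 cells per well were seeded. Next, compound or vehicle (23 nL) was pinned in, plates sat 48 hr at 37 C. Finally Hoechst was added for 40 min before fluorescence scanning.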
Numbers without * were called inactive; i = inactive; ? = inconclusive; . = no result shown. Calls come from the whole dose curve; as a rule, active = well fitted curve in the direction sought with a large enough effect; inconclusive = small, poorly fitted or top-dose-only effect, or another doubt; inactive = no such curve, though single readings can be large; an effect the other way counts as inactive or inconclusive. Potency is the fitted concentration of half-maximal effect.

SMILES | KB-V1 MDR tox | HT1080 IDH1KD tx | KB-3-1 cytotox | MCF10A rerep | HT1080-NT tox | SW480 rereplic
COC(=O)c1ccc(CNC(=O)CNc2cc(C(F)(F)F)ccc2N2CCOCC2)cc1 | i | 8% | i | 12% | 4% | 8%
CC(C)N(C(=O)C(=O)c1cccn1-c1ccccc1C#N)C(C)C | i | 4% | i | 8% | -1% | -4%
CCc1ccc(NC(=O)c2ccc3c(c2)c(C)c(C)n3Cc2ccccc2)cc1 | 8.2µM* | . | ? | . | . | .
CC(C)CC(=NNC(=O)c1ccncc1)c1cc(Cl)ccc1O | ? | 0.82µM* | ? | ? | ? | 1.2µM*
CN(Cc1ccccc1)C(=O)c1nc2ccccn2c1CN1CCc2sccc2C1 | i | -2% | i | -12% | 0% | -125%
CCC(=O)NC(=S)Nc1ccc(N2CCOCC2)cc1 | i | 18% | i | 5% | 12% | 1%
COc1ccc(CNS(=O)(=O)c2ccc(N3CCCCS3(=O)=O)cc2)cc1 | ? | . | 16µM* | . | . | .
CC1(C)CC(N=Cc2c(O)n(Cc3ccc4c(c3)OCO4)c(=O)c3ccccc23)CC(C)(C)N1 | i | 7.3µM* | i | 0% | 18µM* | ?
O=C(CC1(O)C(=O)N(Cc2cccc3ccccc23)c2ccccc21)c1cccnc1 (stereo unspecified) | 21µM* | 10µM* | 21µM* | ? | ? | ?
N/C(=N\S(=O)(=O)c1cc(C(F)(F)F)cc(C(F)(F)F)c1)c1ccncc1 | i | -3% | i | 1% | 4% | -1%
CC(=O)Nc1ccc(NC(=O)CSc2nc3c([nH]c4ccccc43)c(=O)n2-c2ccccc2F)cc1 | i | ? | ? | 2% | -29% | -10%
COc1cc2cc(C#N)c(SCC(=O)OC(C)C)nc2cc1OC | i | . | i | . | . | .
COc1ccc(C2c3c(-c4ccc(F)cc4)n[nH]c3C(=O)N2c2ccccc2)cc1OC (stereo unspecified) | i | . | ? | . | . | .
O=C(N/N=C/c1c[nH]c2ccccc12)c1cc(-c2ccc(-c3ccccc3)cc2)n[nH]1 | 16µM* | 13µM* | ? | 15µM* | ? | ?
Clc1ccccc1Cn1nnc2c(NCCN3CCOCC3)ncnc21 | 21µM* | 7% | i | 21% | 3% | -3%
CCOC(=O)c1ccc(NC(=O)N2CCN(Cc3cccc(F)c3)CC2)cc1 | 18µM* | ? | i | ? | -28% | 2%
c1ccc(CNc2nc(-c3ccccn3)nc3ccccc23)cc1 | i | ? | 16µM* | 13% | ? | 24%
CCN1C=C(Cc2ccccc2C)C2=C(C1)C(c1ccccc1C)C(C#N)=C(N)O2 (stereo unspecified) | 21µM* | ? | ? | ? | ? | ?
CC(=O)N1CCN(S(=O)(=O)c2cccc(C(=O)OCc3ccc(F)cc3)c2)CC1 | i | -11% | i | . | -13% | .
CC(=O)Nc1cc(C(=O)OCc2cccc([N+](=O)[O-])c2)ccc1C | i | 4% | i | -1% | 3% | -3%
COc1ccc2c(c1)-c1c(sn(-c3ccc(OC)c(OC)c3)c1=S)C(C)(C)N2 | i | 18µM* | i | 10% | ? | 16%
FC(F)Oc1ccc(C2=Nn3c(nnc3-c3ccccc3Cl)SC2)cc1OCC1CC1 | i | . | i | 1% | . | -2%
CCc1n[nH]c(=S)n1/N=C/C(C)=C\c1ccccc1 | 7.3µM* | 2% | ? | 15% | 10% | 0%
COc1cccc(C(=O)C2CCCN(Cc3c(C)n(C)n(-c4ccccc4)c3=O)C2)c1 (stereo unspecified) | i | 12% | i | 5% | -5% | 2%
Cc1ccc(CSCc2nc3ccccc3[nH]2)cc1 | i | ? | i | 16µM* | -1% | ?
SMILES | KB-V1 MDR tox | HT1080 IDH1KD tx | KB-3-1 cytotox | MCF10A rerep | HT1080-NT tox | SW480 rereplic
CC(c1ccccc1)n1c(SCC(=O)N2CC(=O)Nc3ccccc32)nc2ccccc2c1=O (stereo unspecified) | ? | -14% | ? | ? | -14% | .
CCC(CC)c1nnc(NC(=O)CCS(=O)(=O)Cc2ccccc2)s1 | i | -19% | i | ? | ? | 27%
COC(=O)c1sccc1S(=O)(=O)Nc1ccc(C)cc1 | i | -3% | i | -6% | -1% | -8%
CCC(C)NC(=O)c1ccc2nc(-c3ccco3)c(-c3ccco3)nc2c1 (stereo unspecified) | i | . | i | . | . | .
O=S(=O)(c1ccc2nc(Nc3ccccc3)ccc2c1)N1CCCCC1 | i | 26µM* | ? | ? | ? | 2.8µM*
C/C(=N\NC(=O)c1ccc(CSc2nncn2C)cc1)c1ccc2ccccc2c1 | i | 1% | i | -3% | 4% | -1%
COC(=O)c1c(-c2ccccc2)csc1NC(=O)CSc1ncnc2sc(C)c(C)c12 | 12µM* | 3% | i | -6% | 1% | 3%
CCCc1cc(C(=O)Cc2ccc(F)cc2)c(O)cc1O | i | 21µM* | i | ? | 23µM* | -8%
Cc1cccc(NC(=O)CN2C(=O)S/C(=C\c3ccc(-c4cccc(C(=O)O)c4C)o3)C2=O)c1 | i | 7% | i | 23µM* | 5% | ?
CCCn1c(SCC(=O)N2CCN(CC)CC2)nc2c1c(=O)n(C)c(=O)n2C | i | 9% | i | 24% | 29% | -10%
O=C(Nc1ccc(Br)cc1)c1cccn1-c1ncc(C(F)(F)F)cc1Cl | i | 11µM* | i | ? | ? | 21%
Cc1cc(C(=O)CSc2nc3ccccc3c(=O)n2C)c(C)n1Cc1ccc2c(c1)OCO2 | ? | 5.8µM* | ? | 10% | 1% | 3%
COc1ccc(C2=CC(c3ccc(C)cc3)n3nnnc3N2)cc1 (stereo unspecified) | ? | ? | i | 7% | ? | -2%
Cc1cccc(Nc2nnc(SCC(O)=C(C#N)c3nc4ccccc4[nH]3)s2)c1 | i | ? | i | 15µM* | -28% | 25%
Oc1ccc(/C=N/NC(=S)Nc2cccnc2)c(O)c1O | i | 4% | i | -14% | 4% | 2%
Fc1ccc(-c2nc3c(Cl)cc(C(F)(F)F)cn3c2Cc2cccc(Cl)c2)cc1 | i | -10% | 23µM* | . | -6% | .
CCOc1ccc(Cn2ccnc2)cc1[N+](=O)[O-] | i | 13% | i | 1% | 5% | 0%
CC(=O)Nc1ccccc1OCC(=O)c1cc(C)n(Cc2cccs2)c1C | ? | 2.6µM* | 4.6µM* | 14% | -13% | 1%
